Measured values published in PubChem BioAssay AID686979 (National Center for Advancing Translational Sciences (NCATS), 2013).
About 50,000 (12%) of roughly 420,000 compounds were called active. Roughly 26% stayed inconclusive and do not appear here. This is one part of a sample in which actives are shown more often than they occur. A number with no mark means an inactive call. The call rests on the fitted dose curve; in most records, active means well fitted inhibition curve with a large enough effect; inconclusive means small, poorly fitted or top-dose-only effect; inactive means flat fitted curve, though single readings scatter.

Experiment: qHTS for Inhibitors of human tyrosyl-DNA phosphodiesterase 1 (TDP1): qHTS in cells in presence of CPT; further: nearly all actives have a fitted effect of over 55% in size
Conditions: chicken DT40 Tdp1-/-;hTDP1 cells + 20 nM CPT, ATP luminescence, 48 h; series mostly up to 46.2 µM; activity change, negative = growth inhibition: at the top concentration
How it was run: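 Chicken DT40 Tdp1-/- cells complemented with human TDP1, 400 cells/well, exposed to compounds plus 20 nM camptothecin for at least 48 h at 37 C; viability read as ATP content by CellTiter-Glo luminescence.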
On the % scale 0 is the no-effect control and ±100 the full control effect; potency means the concentration at half of the fitted maximal effect.

Structure (SMILES)	activity change, negative = growth inhibition	Potency
CCn1c(C(O)c2cc(OC)ccc2OC)nc2ccccc21 (stereo not drawn)	12%	
COc1cc(C(=O)NCCS(=O)(=O)N2CCN(c3ccccc3)CC2)cc(OC)c1OC		20.6 µM (active)
COc1ccc(/C=C/C(=O)Nc2cccnc2)cc1OC	16.1%	
O=C(Cc1ccccc1)NCc1ccc(F)cc1	-7.47%	
Cc1ccc2nc(CN3CCN(S(=O)(=O)c4ccc(C)c(C)c4)CC3)oc2c1	-22.4%	
Cc1c(CN2CCC(C)CC2)c(=O)n(-c2ccccc2)n1C	-3.32%	
O=C(Oc1ccccc1)c1ccc2nccnc2c1	3.75%	
CCOC(=O)c1c(NC(=S)Nc2ccccc2)sc2c1CCN(C)C2	-6.24%	
NC(=O)C1(N2CCCC2)CCN(Cc2ccccc2)CC1	-5.42%	
Cc1sc(NC(=O)c2ccc3ncsc3c2)c(C(N)=O)c1C	-20.7%	
COc1ccc(S(=O)(=O)NCCSc2nnnn2-c2ccccc2)cc1	-21.7%	
COc1cc(OC)cc(C(=O)Nc2cc3nn(-c4ccccc4)nc3cc2Cl)c1		11.6 µM (active)
COCCCNC(=O)[C@H]1N2C(=O)c3ccccc3C2SC1(C)C (stereo partly drawn)	7.26%	
CCCCn1c(N)c(N(CCC(C)C)C(=O)CC2OC(=O)c3ccccc32)c(=O)[nH]c1=O (stereo not drawn)	-12.2%	
c1ccc(-c2ccc3c(c2)NC(C2Nc4cc(-c5ccccc5)ccc4O2)O3)cc1 (stereo not drawn)	-2.09%	
Cc1ccc(-n2cnc3ncnc(-c4ccccc4)c32)cc1	24.9%	
CCC1CCC/C1=N\NC(=O)c1ccc(Cl)cc1 (stereo not drawn)	10.2%	
Cc1cccc(S(=O)(=O)N(C)C[C@@H]2OCc3cnnn3CCCC(=O)N([C@H](C)CO)C[C@@H]2C)c1	1.91%	
CC(C)(C)C(=O)CSc1nc2ccccc2o1	10.3%	
C=C(C)COc1ccc(-c2ncncc2-c2ccc(OC)cc2)c(O)c1	-22.2%	
Cc1ccc(C)c(NC2=NCC(=O)N2c2ccc3c(c2)OCCO3)c1	-1.47%	
CCC(C)C(=O)Nc1cc([N+](=O)[O-])ccc1Cl (stereo not drawn)	-3.83%	
Cc1c(C2=CCN(S(=O)(=O)c3ccc(Cl)cc3)CC2)c2ccccc2n1C	-25%	
Cc1cc(NS(=O)(=O)c2ccc(NC(=O)c3ccccc3C)cc2)nc(C)n1	-10.1%	
COc1ccc(-c2c(C(C)=O)c(C)nc3sc4c(=O)n(-c5ccc(C)cc5)nnc4c23)cc1	-13.4%	
O=C(c1cc(=O)c2ccccc2o1)N1CCN(c2ccccc2)CC1	0.696%	
O=C(COC(=O)c1cncc(Br)c1)Nc1ccc(S(=O)(=O)N2CCOCC2)cc1	-19.1%	

Structure (SMILES)	activity change, negative = growth inhibition	Potency
CCc1nc2ccc(C(=O)N3CCN(S(=O)(=O)CC)CC3)cn2c1N(C=O)CCC(C)C	-12.8%	
COc1ccc(C2CC(c3cccs3)Nc3nnnn32)cc1 (stereo not drawn)	18.1%	
Cc1ccc(Cl)c(OCC(=O)N2CCc3ccccc3C2)c1	4.91%	
COc1ccc2c(c1)C(=C(C#N)C#N)C(=O)N2CCc1ccccc1		3.66 µM (active)
CCN(CC)S(=O)(=O)c1ccc(Cl)c(NC(=O)c2ccncc2)c1	7.34%	
O=C(Nc1ccc2c(c1)OCCO2)C1CCCC1	16.2%	
CC(=O)Nn1cc2c(=O)n(C)c(=O)n(C)c2c1	9.83%	
Cc1cc(C)c2c(n1)sc1c(=O)n(-c3ccccc3)c(=O)[nH]c12	1.18%	
O=C(NCCCO)C(=O)Nc1c2c(nn1-c1ccccc1)CSC2	-5.46%	
O=C(NCCN1CCOCC1)c1cc(Sc2cccc(Cl)c2)nc2ccccc12	-34%	
O=C(OCC(=O)N1CCc2ccccc21)C1CCCN1S(=O)(=O)c1ccc(Cl)cc1 (stereo not drawn)	-18.7%	
COC(C(=O)NCc1ccccc1C)c1ccccc1 (stereo not drawn)	-4.58%	
Cc1cccc(CNC(=O)c2cnn(-c3nccc(-c4ccccc4F)n3)c2C2CC2)n1	-0.952% [at 9.04 µM]	
Cc1cc(-c2ccc(C)c(S(=O)(=O)N3c4ccccc4CC3C)c2)on1 (stereo not drawn)		18.4 µM (active)
Cc1cccc(N2CCN(C3=C(c4ccccc4)C(=O)c4ccccc43)CC2)c1C		7.31 µM (active)
CC1CC1C(=O)OCC(=O)c1c(N)n(C)c(=O)n(C)c1=O (stereo not drawn)	-2.39%	
CCOC(=O)c1c(S(=O)(=O)Nc2ccc(CN3CCC(C)CC3)cc2)c(C)n(C)c1C	-28.8%	
c1n[nH]c(NCc2ccc3c(c2)OCO3)n1	-0.691%	
CC1(C)CN(CCc2ccccc2)C(=O)[C@H]1CC(=O)Nc1ccc(Br)cc1	-10.9%	
Cc1ccc(C)c(-c2nnc(NC(=O)CS(=O)(=O)c3ccccc3)o2)c1		11.6 µM (active)
Cc1nc2ccccc2nc(=O)c1NNc1ccc([N+](=O)[O-])cc1	-28.3%	
COc1ccc(CN2C(=O)C(C)S/C2=N/N=C/c2ccco2)cc1 (stereo not drawn)	-9.51%	
O=C(NNC(=O)C1CCCC1)c1ccc(F)cc1	-1.66%	
O=C(NNc1c2ccccc2nc2ccccc12)c1cc2ccccc2cc1O		23.1 µM (active)
CCc1ccc(-n2nnc(-c3nc(-c4ccccc4)no3)c2C)cc1	-18.1%	
CO[C@H]1[C@@H](O)[C@H](N)[C@@H](O[C@H]2O[C@H]([C@H](C)N)CC[C@H]2N)[C@H](O)[C@@H]1N(C)C(=O)CN	-2.47%	
